For 60 compounds, Inhibition results are on record in ChEMBL document CHEMBL1157539, “Thousands of chemical starting points for antimalarial lead identification” (Nature, 2010).

What all share (type): functional
Test [1] relates to Plasmodium falciparum. The test is described as follows: GSK_TCMDC: Inhibition of Plasmodium falciparum 3D7 in whole red blood cells, using parasite LDH activity as an index of growth. Test compounds present at 2uM.
For test [2], the system named is Plasmodium falciparum. The test is described as follows: GSK_TCMDC: Inhibition of Plasmodium falciparum Dd2 in whole red blood cells, using parasite LDH activity as an index of growth. Test compounds present at 2uM.
For test [3], the system named is HepG2. The test is described as follows: GSK_TCMDC: Percent inhibition of human HepG2 cell line. Test compounds present at 10uM.

For the compound `Cc1onc(-c2ccccc2)c1-c1nc(NC2CCCC(C)C2)no1` (stereo not given), the Inhibition (in general, the change of the read-out against control, counted positive when it falls) is on record as 100% in test [1], 46% in test [2] and 22% in test [3].
For `CN1CCN(c2ccnc3ccc(NC(=O)Nc4ccc(-c5ccncc5)c(C#N)c4)cc23)CC1`, the Inhibition in test [1] worked out at 100%; in test [2] it was 99%; in test [3], 32%.
In the case of `CCOCCCNc1nc2cc(OC)c(OC)cc2c2nc(-c3ccccc3)nn12`, the Inhibition is recorded as 96% in test [1], 98% in test [2] and 10% in test [3].
The corresponding values for `CN(C(=O)/C=C/c1cc(C(F)(F)F)ccc1F)C1CCN(CCCCCNC(=O)/C=C/c2ccc(Cl)c(Cl)c2)CC1` are 100%, 68% and 71%.
As for `CN1CCN(CCCN(Cc2ccc(-c3ccc(CNCc4ccc5c(c4)OCO5)cc3)cc2)C(=O)CCC2CCCC2)CC1.O=C(O)C(F)(F)F`, the Inhibition is 99% in test [1], 85% in test [2] and 55% in test [3].
The corresponding values for `Cl.Nc1c2c(nc3ccc(NC(=O)CCCCCCc4ccccc4)cc13)CCCC2` are 100%, 90% and 100%.
In the same order, the values of `CC(=O)Nc1ccc(OCCCCN(Cc2ccccc2C(F)(F)F)c2ccc(C#N)c(C(F)(F)F)c2)c(Cl)c1` are 98%, 71% and 0%.
In the same order, the values of `O=C(Cc1cccc(O)c1)NCC(Cc1ccc(O)cc1)c1ccccc1` (stereo not given) are 91%, 97% and 0%.
As to `COc1ccc(C2C(C(=O)Nc3cc(OC)c(OC)c(OC)c3)c3cc(OC)c(OC)cc3C(=O)N2C)cc1` (stereo not given), the Inhibition came out at 98% in test [1], 100% in test [2] and 9% in test [3].
In the same order, the values of `Cn1cncc1CCN(Cc1ccc(-c2ccc(C(F)(F)F)cc2)cc1)C(=O)Cn1c(CCc2cccc(F)c2F)cc(=O)c2cccnc21` are 100%, 97% and 44%.
In the same order, the values of `CCCCCCNC[C@@H](O)[C@H](Cc1ccccc1)NC(=O)c1cc(NCC)cc(N2CCCCS2(=O)=O)c1.Cl` are 100%, 98% and 5%.
In the case of `COc1cccc2c(NCc3ccccc3)nc(NCCCN3CCCCC3C)nc12` (stereo not given), the results for the Inhibition in test [1], in test [2] and in test [3] were 90%, 2% and 20%, respectively.
In the same order, the values of `Cc1nnc(N2C(=N)SC(=Cc3ccc(-c4ccc(OC(F)(F)F)cc4)o3)C2=O)s1` are 85%, 58% and 37%.
The corresponding values for `O=[N+]([O-])c1cccc(S(=O)(=O)N2CCN(CC(O)COc3ccc(-c4ccccc4)cc3)CC2)c1` (stereo not given) are 94%, 32% and 11%.
The corresponding values for `CC1(C)NC(N)=NC(=N)N1OCc1ccc(-c2ccccc2)cc1` are 95%, 97% and 64%.
With `COc1cc(Cc2cnc(NCCN3CCNCC3)nc2N)ccc1OCc1ccc(C(F)(F)F)cc1`, the Inhibition in test [1] came to 98%; in test [2] it was 4%; in test [3], 12%.
In the same order, the values of `N=C(NCCCCCCCCNC(=N)Nc1ccc(Cl)cc1)Nc1ccc(Cl)cc1` are 93%, 89% and 10%.
With `CC(C)CCNCc1ccc(OCc2cccc(COc3ccc(CNCCC(C)C)cc3I)c2)c(I)c1.Cl`, the values for the Inhibition in test [1], in test [2] and in test [3] were 91%, 49% and 99%, respectively.
Take `O=C(c1ccc([N+](=O)[O-])o1)N1CCN(c2ccccc2)CC1`: the Inhibition in test [1] amounted to 94%; in test [2], 72%; in test [3], 44%.
The corresponding values for `Cc1cccc2nc(-c3ccc(-c4cccc(CNCc5cnn(-c6ccccc6)n5)c4)s3)[nH]c12.O=C(O)C(F)(F)F` are 98%, 58% and 40%.
In the same order, the values of `Cc1ccc(C(=O)Nc2ccc(OC3CCN(CCC(C)C)C3)c(Cl)c2)cc1.O=C(O)C(F)(F)F` (stereo not given) are 83%, 38% and 63%.
With `Cc1cccc2nc(-c3ccc(-c4ccc(CNCc5ccccc5)cc4)s3)[nH]c12.O=C(O)C(F)(F)F`, the Inhibition in test [1] turned out to be 100%; in test [2], 87%; in test [3], 22%.
The corresponding values for `COc1ccc(CNc2cc(C)nc3sc4c(c23)CCC2(C4)OCCO2)cc1` are 96%, 2% and 4%.
The corresponding values for `COc1ccc(NC(=O)C2c3ccccc3C(=O)N(C3CCCC3)C2c2cccs2)cc1OC` (stereo not given) are 90%, 96% and 0%.
The corresponding values for `O=C(NCCc1ccccc1)N(Cc1ccccc1-c1cccc(CNC2CCCC2)c1)C1CCN(Cc2ccccc2)CC1.O=C(O)C(F)(F)F` are 95%, 87% and 31%.
Consider `NC(=O)c1ccc(NCC(=O)Nc2cccc(-c3cccc(-c4nc5ccccc5[nH]4)c3)c2)cc1`, for which the figures for the Inhibition in test [1], in test [2] and in test [3] were 99%, 30% and 9%, respectively.
In the same order, the values of `O=C(O)C(F)(F)F.O=S(=O)(NCCN1CCCC1)c1ccc(-c2cccc(CNCc3ccc(F)cc3)c2)s1` are 99%, 50% and 48%.
As to `Cl.O=C(/C=C/c1ccc(Cl)c(Cl)c1)N1CCC(CN2CCC(c3c[nH]c4ncccc34)CC2)CC1`, the values for the Inhibition in test [1], in test [2] and in test [3] were 84%, 20% and 38%, respectively.
The corresponding values for `CCN1CCCC(CNC(=O)/C(=C/C=C/c2cc3cc(Cl)c(Cl)cc3[nH]2)OC)C1` (stereo not given) are 93%, 89% and 33%.
The corresponding values for `COc1ccc2nccc([C@H](O)CN3CCC(NCc4cc(C)c5c(c4)OCCO5)CC3)c2n1.Cl` are 96%, 35% and 12%.
In the same order, the values of `CCOC(=O)c1cc(C(=O)NCCCCN2CCC(c3ccc(CC)cc3OCC)CC2)ccc1-c1ccc(C(F)(F)F)cc1` are 99%, 71% and 74%.
As for `O=C(Nc1cccc(CN2CCCN(CC3CC3)CC2)c1)c1ccc(Cl)c(Cl)c1.O=C(O)C(F)(F)F`, the results for the Inhibition in test [1], in test [2] and in test [3] were 92%, 5% and 13%, respectively.
For the compound `Cc1c(CC(=O)N(C)C2CCN(CCCCCNC(=O)/C=C/c3ccc(Cl)c(Cl)c3)CC2)sc2ccc(Cl)cc12`, the Inhibition came out at 95% in test [1], 9% in test [2] and 93% in test [3].
In the same order, the values of `COc1cccc(NC(=O)NC2CCN(CCCCCNC(=O)/C=C/c3ccc(Cl)c(Cl)c3)CC2)c1` are 100%, 8% and 14%.
The corresponding values for `CC(=O)c1ccc(NC(=O)Nc2ccc(N(C)c3ccnc(Nc4cccc(CS(C)(=O)=O)c4)n3)cc2)cc1` are 100%, 98% and 86%.
The corresponding values for `CCN(CC)CCN(Cc1ccc(-c2ccc(C(F)(F)F)cc2)cc1)C(=O)Cn1c(CCc2c(F)ccc(F)c2F)nc(=O)c2ccccc21.O=C(O)C(O)C(O)C(=O)O` are 98%, 62% and 44%.
On to `C[C@@H](Nc1nc(NCc2ccccc2)c2sccc2n1)c1ccccc1`, for which the Inhibition in test [1] was 91%; in test [2] it was 75%; in test [3], 31%.
With `COc1cccc(C=CC(=O)N(CCN)Cc2ccccc2)c1.O=C(O)C(=O)O`, the Inhibition is on record as 99% in test [1], 0% in test [2] and 0% in test [3].
Turning to `COc1ccccc1N1CCN(Cc2c(NC(C)=O)sc(C)c2C)CC1`, the Inhibition in test [1] was 95%; in test [2], 80%; in test [3], 9%.
The corresponding values for `CC(=O)Nc1sc(C)c(C)c1CN1CCc2ccccc2C1` are 93%, 94% and 0%.
On to `O=C(Nc1ccc(F)c([N+](=O)[O-])c1)Nc1cc(C(F)(F)F)ccc1Cl`, for which the Inhibition in test [1] worked out at 100%; in test [2] it was 86%; in test [3] it was 5%.
The corresponding values for `CCCN1CCN(c2ccc(NS(=O)(=O)c3ccc(C(=O)Nc4ccc(Cl)cc4)cc3)cc2)CC1.O=C(O)C(F)(F)F` are 100%, 50% and 4%.
With `CC(C)NCc1ccc(OCc2cccc(COc3ccc(CNC(C)C)cc3I)c2)c(I)c1.Cl`, the Inhibition in test [1] is reported as 100%; in test [2], 92%; in test [3], 100%.
On to `Cc1ccc(C(c2nnnn2C2CCCC2)N(Cc2ccco2)Cc2ccccc2Cl)cc1` (stereo not given), for which the Inhibition amounted to 85% in test [1], 78% in test [2] and 8% in test [3].
The corresponding values for `CCC1N=C(N)N=C(N)N1OCc1ccc(Cl)c(Cl)c1` (stereo not given) are 93%, 90% and 54%.
Consider `COCCNCc1ncsc1-c1ccc2c(Nc3ccc(Oc4ccccc4)cc3)ccnc2c1`, for which the Inhibition was found to be 91% in test [1], 93% in test [2] and 34% in test [3].
In the same order, the values of `Cc1cccc2nc(-c3ccc(-c4ccc(CNCC5CCCO5)cc4)cc3)[nH]c12.O=C(O)C(F)(F)F` (stereo not given) are 100%, 81% and 36%.
For `COc1ccc(C2CC(=O)C3=C(C2)NC(C)=C(C(=O)OC2CCCC2)C3c2ccc(O)cc2)cc1OC` (stereo not given), the Inhibition turned out to be 97% in test [1], 92% in test [2] and 0% in test [3].
On to `CS(=O)(=O)NCCCNCc1cccc(-c2ccc(-c3nc4cc(C(F)(F)F)ccc4[nH]3)cc2)c1.O=C(O)C(F)(F)F`, for which the Inhibition in test [1] is listed as 100%; in test [2], 85%; in test [3] it was 17%.
In the same order, the values of `CC(CN(C)C)C(=O)Nc1ccc(-c2cccc(-c3nc4ccccc4[nH]3)c2)cc1` (stereo not given) are 99%, 57% and 68%.
The corresponding values for `CN1CC[C@@H](Oc2cc(C(=O)NCc3ccc(Cl)c(Cl)c3)ccc2C(F)(F)F)C1.Cl` are 88%, 4% and 8%.
The corresponding values for `CC(=O)Nc1ccc(C(=O)Nc2cccc(-c3ccc(-c4nc5cc(F)ccc5[nH]4)cc3)c2)cn1` are 99%, 99% and 10%.
Regarding `CN(C(=O)c1snnc1-c1ccccc1)C1CCN(CCCCCNC(=O)/C=C/c2ccc(Cl)c(Cl)c2)CC1`, the Inhibition turned out to be 96% in test [1], 58% in test [2] and 44% in test [3].
In the same order, the values of `Cc1cccc2nc(-c3ccc(-c4ccc(CN5CCC(C(N)=O)CC5)cc4)s3)[nH]c12.O=C(O)C(F)(F)F` are 97%, 51% and 4%.
In the same order, the values of `O=C(O)C(F)(F)F.c1ccc(CNCc2ccc(-c3cccc(-c4nc5ccccc5[nH]4)c3)cc2)cc1` are 100%, 78% and 55%.
`COc1ccc(C(C(=O)NC2CCN(C[C@H](O)c3ccnc4ccc(OC)cc34)CC2)N2CCN(Cc3ccccc3)CC2)cc1` (stereo not given in full): the Inhibition in test [1] is reported as 100%; in test [2] it was 72%; in test [3], 18%.
The corresponding values for `O=C(Nc1ccc(Oc2cccnc2)cc1)C1CCN(Cc2cc(Cl)ccc2O)CC1` are 83%, 1% and 37%.
As to `COc1ccc2[nH]ccc(=NN=Cc3cccc(Cl)c3)c2c1`, the Inhibition in test [1] was 100%; in test [2], 99%; in test [3] it was 1%.
For `O=C(c1ccc([N+](=O)[O-])o1)N1CCN(c2nc3c(Cl)cccc3s2)CC1`, the Inhibition is reported as 91% in test [1], 87% in test [2] and 0% in test [3].
In the same order, the values of `COc1cccc2cc(C(=O)N[C@@H](CC(C)C)C(=O)N[C@H](/C=N/N(C)C(=O)OC(C)(C)C)CC(=O)OC(C)(C)C)oc12` are 87%, 67% and 5%.
